Consider nine molecules from PubChem BioAssay.

Usually inhibition stands for the change of the read-out against control, counted positive when it falls.

Assay [1] can be described thus: hit retest on RPL19A-GFP reporter strain – cell-based, S. cerevisiae, flow cytometry, cherry picks, mother/daughter gates, confirmation (AID 2270;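 active = GFP response below 50% of the DMSO control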). Particulars: 3 h, at 10 µM, stronger effect = lower value, 100 = same GFP as DMSO wells. For orientation: In flow cytometry, cells or beads pass a laser one at a time.
A short description of assay [2]: yeast TOR pathway reporter LAP4-GFP change – cell-based, cherry picks, flow cytometry, mother/daughter gates, confirmation (AID 2271;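 active = GFP response above 150% of the DMSO control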;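 note: ratio of sample to DMSO plate mean so 100% equals DMSO level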). Conditions: S. cerevisiae LAP4-GFP strain, 3 h, at 10 µM, stronger effect = higher value, 100 means same as DMSO control.
Assay [3] in a line: TOR pathway reporter MEP2-GFP, retest of hits – S. cerevisiae, flow cytometry GFP, cherry picks, confirmation (AID 2272;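 active = GFP response above 150% of the DMSO control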;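 note: ratio of well signal to plate DMSO mean so 100% equals DMSO level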). Conditions: S. cerevisiae MEP2-GFP strain, 3 h, at 10 µM, stronger effect = higher value.
A short description of assay [4]: yeast AGP1-GFP fluorescence change, single-dose – cell-based, flow cytometry, S. cerevisiae, cherry picks, confirmation (AID 2273).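 Note: median GFP channel fluorescence over the whole cell population gate.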 Particulars: S. cerevisiae AGP1-GFP strain, 3 h, at 10 µM.
Assay [5] in a line: TOR pathway CIT2 reporter hit retest – S. cerevisiae, GFP fusion, cherry picks, mother/daughter gates, confirmation (AID 2274). Conditions: S. cerevisiae CIT2-GFP strain, flow cytometry, 3 h, at 10 µM, stronger effect = higher value.
A short description of assay [6]: reduced mouse 2C T cell binding to pMHC/ICAM-1 vesicles – MLPCN validation set, flow cytometry, LFA-1/ICAM-1 modulator project, pilot screen (AID 2523;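 active = response below a set limit, under 55% cells CD8-positive and vesicle-bound, and CD8 cells' 90th-percentile brightness under 279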;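 for vesicle binding response: mean PE anti-B7-1 fluorescence of CD8+ cells relative to row control; 100% = QL9-loaded vesicles with DMSO vehicle in the same plate row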). Particulars: 2C mouse CD8+ T cells, at 7 µM, stronger effect = lower value; double positive events: measured here: CD8+/vesicle+ event percentage.
Assay [7] addresses Integrin beta-1 (Homo sapiens) + Integrin alpha-4 (Homo sapiens) (UniProt P13612+P05556). Kind of assay: alpha4beta1 integrin LIBS antibody binding reduction – U937 cells, HUTS-21 mAb, flow cytometry, validation set, VLA-4 allosteric modulator project, pilot screen (AID 2674;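 active = inhibition above 50%, about 3 SD of the validation set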;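 note: antibody binding induced by the VLA-4 ligand LDV present at three times its Kd; 0% = LDV ligand with antibody and no compound and 100% = antibody without LDV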). Conditions: HUTS-21 LIBS mAb binding, at 6.7 µM, stronger effect = higher value, binding induced by LDV ligand.
A short description of assay [8]: calorie-restriction mimetic ROS inhibitors, yeast – validation compound set, pilot screen (AID 2706;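 active = superoxide response below 65% of plate, a cut near 3 SD across the whole screen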;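 note: yeast exposed to compound for one week at 30 degrees C before staining; 100% = mean of all compound wells on the same plate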). Particulars: S. cerevisiae aging, superoxide DHE fluorescence; at 10 µM, stronger effect = lower value.
Assay [9] deals with Beta-adrenergic receptor kinase 1 (Homo sapiens) (UniProt P25098). Kind of assay: GRK2 binders displacing RNA aptamer, biochemical, validation, human GRK2, bead flow cytometry (AID 488806;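 active = aptamer binding inhibition above 30%, about 3 SD of noise from non-fluorescent compounds; inactive = inhibition at or below 30%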). Conditions: bead-bound GRK2, FAM-aptamer displacement, at 10 µM, stronger effect = higher value.
Beta-adrenergic receptor kinase 1 (Homo sapiens), sequence (P25098 whole entry, looked up): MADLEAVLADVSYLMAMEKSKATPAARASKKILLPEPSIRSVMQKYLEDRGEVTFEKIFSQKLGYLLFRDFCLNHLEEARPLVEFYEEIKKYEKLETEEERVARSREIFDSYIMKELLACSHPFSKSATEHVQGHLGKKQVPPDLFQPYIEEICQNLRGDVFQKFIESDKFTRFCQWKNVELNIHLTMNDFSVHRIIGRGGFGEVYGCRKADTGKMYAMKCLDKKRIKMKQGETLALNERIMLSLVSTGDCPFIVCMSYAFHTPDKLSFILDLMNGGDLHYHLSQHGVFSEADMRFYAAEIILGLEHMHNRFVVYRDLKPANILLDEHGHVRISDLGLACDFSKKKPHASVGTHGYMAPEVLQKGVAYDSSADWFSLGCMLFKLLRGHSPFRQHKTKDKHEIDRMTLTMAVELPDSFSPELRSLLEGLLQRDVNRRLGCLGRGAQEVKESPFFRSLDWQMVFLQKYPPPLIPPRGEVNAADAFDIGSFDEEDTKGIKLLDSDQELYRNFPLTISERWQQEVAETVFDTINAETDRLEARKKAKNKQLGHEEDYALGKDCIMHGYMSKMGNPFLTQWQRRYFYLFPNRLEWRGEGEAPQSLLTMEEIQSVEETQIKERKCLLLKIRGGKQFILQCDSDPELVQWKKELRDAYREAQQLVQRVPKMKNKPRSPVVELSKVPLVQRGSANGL
The target in assay [10] is Beta-2 adrenergic receptor (Homo sapiens) (UniProt P07550). Put plainly: agonist-induced loss of surface beta2AR – cell-based, FAP fluorogen, flow cytometry, validation set, pilot screen (AID 504459;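 active = percent response above 42, roughly 3 SD of non-fluorescent test compounds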;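 note: agonist-driven loss of surface beta2AR via internalization measured by FAP dye flow cytometry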). Particulars: Am2.2-beta2AR cells, at 10 µM, stronger effect = higher value.
Beta-2 adrenergic receptor (Homo sapiens), sequence (P07550 whole entry, looked up): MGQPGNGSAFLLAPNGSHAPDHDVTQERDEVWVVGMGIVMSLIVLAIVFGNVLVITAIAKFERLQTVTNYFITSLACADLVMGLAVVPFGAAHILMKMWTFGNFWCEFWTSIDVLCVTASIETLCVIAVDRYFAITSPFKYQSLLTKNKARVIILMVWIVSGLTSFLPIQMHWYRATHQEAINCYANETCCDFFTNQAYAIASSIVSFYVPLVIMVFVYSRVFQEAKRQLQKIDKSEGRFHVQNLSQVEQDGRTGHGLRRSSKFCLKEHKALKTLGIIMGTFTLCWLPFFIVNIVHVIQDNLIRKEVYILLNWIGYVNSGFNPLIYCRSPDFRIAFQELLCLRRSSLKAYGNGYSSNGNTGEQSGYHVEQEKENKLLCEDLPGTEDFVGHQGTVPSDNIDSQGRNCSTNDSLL
Assay [11] deals with AP-2 complex subunit beta (Homo sapiens) (UniProt P63010). Put plainly: beta-arrestin/AP2 interaction blockers – biochemical, validation set, GST-AP2 beads, flow cytometry, pilot screen (AID 504541;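 active = inhibition above 54%, about 3 SD of non-fluorescent compounds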;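 note: AP2 carries R879A mutation and is captured from E. coli lysate; bead-bound FITC arrestin peptide fluorescence measuring arrestin peptide binding to AP2; 0% = DMSO wells and 100% = excess unlabeled arrestin peptide control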). Conditions: FITC arrestin peptide, at 10 µM, stronger effect = higher value, AP2 beta2 appendage fragment, R879A mutant.
AP-2 complex subunit beta (Homo sapiens), sequence (P63010 whole entry, looked up, the tested form may be a part, one chain of several): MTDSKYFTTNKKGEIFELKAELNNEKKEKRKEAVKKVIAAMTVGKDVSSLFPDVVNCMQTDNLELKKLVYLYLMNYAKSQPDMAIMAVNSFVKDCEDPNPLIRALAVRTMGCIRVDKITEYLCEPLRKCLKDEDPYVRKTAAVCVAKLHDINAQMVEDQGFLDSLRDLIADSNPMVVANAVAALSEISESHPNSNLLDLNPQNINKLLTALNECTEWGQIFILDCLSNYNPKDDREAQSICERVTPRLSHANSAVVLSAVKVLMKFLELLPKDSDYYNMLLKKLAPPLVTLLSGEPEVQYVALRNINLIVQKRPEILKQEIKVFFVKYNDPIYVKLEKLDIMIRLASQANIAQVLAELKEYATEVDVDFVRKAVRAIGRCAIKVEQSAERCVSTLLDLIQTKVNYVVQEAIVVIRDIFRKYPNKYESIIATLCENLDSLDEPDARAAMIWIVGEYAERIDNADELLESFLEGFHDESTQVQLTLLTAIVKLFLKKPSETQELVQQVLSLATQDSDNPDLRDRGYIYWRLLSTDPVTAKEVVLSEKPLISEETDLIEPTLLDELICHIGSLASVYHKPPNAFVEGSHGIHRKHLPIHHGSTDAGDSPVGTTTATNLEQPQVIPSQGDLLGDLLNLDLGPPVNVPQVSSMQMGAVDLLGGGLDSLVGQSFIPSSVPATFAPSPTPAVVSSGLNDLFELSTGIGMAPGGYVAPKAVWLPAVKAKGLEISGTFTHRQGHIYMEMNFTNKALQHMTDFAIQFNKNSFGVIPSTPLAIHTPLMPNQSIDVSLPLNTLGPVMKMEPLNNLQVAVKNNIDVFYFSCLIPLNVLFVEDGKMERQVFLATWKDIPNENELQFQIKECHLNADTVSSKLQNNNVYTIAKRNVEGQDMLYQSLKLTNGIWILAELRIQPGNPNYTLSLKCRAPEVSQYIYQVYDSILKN
Assay [12] can be described thus: cytosolic pH regulators acting via V-ATPase – S. cerevisiae, pHLuorin, HTS validation (AID 504600; in the data active = response above about 15%;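 note: plate controls were DMSO for no effect and reference compound for full effect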). Conditions: V-ATPase proton transport, at 10 µM, stronger effect = higher value.
Assay [13] relates to anti-desmoglein-3 scFv antibody binding to human DSG3. Kind of assay: blockers of pathogenic pemphigus antibody–desmoglein-3 binding – biochemical, validation compound set, bead-based, flow cytometry, pilot screen (AID 588368;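 active = binding below the plate cutoff, the plate median minus 3 SD, with a reading above zero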;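 note: signal is the median channel fluorescence of bead-bound GFP antibody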). Conditions: Protein G beads, DSG3-Fc, scFv-GFP binding, at 10 µM, stronger effect = lower value.
Assay [14] in a line: Nile Red efflux blockade in pump-expressing yeast – validation compound set, multiplex, phenotypic, pilot screen (AID 588506;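 active = efflux inhibition above 0.42, the validation set average plus 4 SD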;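 note: Nile Red retained in cells so higher fluorescence means more efflux inhibition; 0 = negative control wells and 1 = enniatin B 25 µM full block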). Particulars: S. cerevisiae pump-expressing triplex, Nile Red efflux flow cytometry; at 10 µM; stronger effect = higher value; the pumps come from Candida albicans.
Assay [15] deals with ATP-binding cassette sub-family B member 6 (Homo sapiens) (UniProt Q9NP58). Put plainly: blockers of ABCB6-driven porphyrin uptake – K562-ABCB6 cells, flow cytometry, validation set, pilot screen (AID 588550;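 active = inhibition above the screen-wide mean plus 3 SD, about 51%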;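 note: 0% = DMSO wells and 100% = benzethonium chloride 70 µM positive control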). Conditions: K562-ABCB6 porphyrin accumulation, 1 h, at 10 µM, stronger effect = higher value.
ATP-binding cassette sub-family B member 6 (Homo sapiens), sequence (Q9NP58 whole entry, looked up): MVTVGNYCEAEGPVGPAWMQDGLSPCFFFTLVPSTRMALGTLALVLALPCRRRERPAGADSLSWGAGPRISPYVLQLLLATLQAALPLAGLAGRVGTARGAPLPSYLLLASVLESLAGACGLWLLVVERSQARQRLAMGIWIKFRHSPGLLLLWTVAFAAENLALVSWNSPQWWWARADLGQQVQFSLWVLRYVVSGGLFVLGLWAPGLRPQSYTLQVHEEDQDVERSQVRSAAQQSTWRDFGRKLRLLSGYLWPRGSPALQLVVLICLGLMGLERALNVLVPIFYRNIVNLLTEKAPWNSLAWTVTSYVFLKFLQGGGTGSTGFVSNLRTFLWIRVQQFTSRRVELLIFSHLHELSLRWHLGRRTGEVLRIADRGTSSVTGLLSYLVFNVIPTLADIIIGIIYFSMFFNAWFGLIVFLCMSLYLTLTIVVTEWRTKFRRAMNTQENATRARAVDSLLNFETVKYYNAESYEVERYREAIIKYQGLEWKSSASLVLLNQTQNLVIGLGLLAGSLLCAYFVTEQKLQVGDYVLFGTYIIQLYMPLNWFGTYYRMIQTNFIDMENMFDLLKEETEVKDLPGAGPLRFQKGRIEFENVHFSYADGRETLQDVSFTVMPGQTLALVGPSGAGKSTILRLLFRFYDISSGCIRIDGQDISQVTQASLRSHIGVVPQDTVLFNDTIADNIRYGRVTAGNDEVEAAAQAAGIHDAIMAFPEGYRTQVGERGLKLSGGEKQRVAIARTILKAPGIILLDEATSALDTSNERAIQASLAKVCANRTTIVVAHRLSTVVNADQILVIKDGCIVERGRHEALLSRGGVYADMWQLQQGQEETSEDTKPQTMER
The nature of assay [16]: AML differentiation inducers, ER-HoxA9 marrow cells – cell-based, GFP/MAC1 double positive, flow cytometry, validation set, primary screen (AID 588685;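 active = differentiation response of at least 50%, scaled between solvent and reference control, from cells with both markers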;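 note: compound exposure lasts four days before antibody staining and flow analysis; 0% = DMSO wells and 100% = 5 µM fulvestrant positive control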). Particulars: stronger effect = higher value, normalized: vehicle 0, fulvestrant 100.
A short description of assay [17]: green-channel fluorescence artefact in S. cerevisiae – s288c strain, artefact control for yeast TOR pathway GFP screen, dose response (AID 2757;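 active = fluorescence span over the dose series, or activity score, above about 33, limit read from the data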;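 note: thousands of bead-calibrated equivalent soluble fluorophore molecules from median cell fluorescence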). Particulars: 520 nm autofluorescence, flow cytometry, 3 h, at 33 µM, stronger effect = higher value, zero means same as solvent-only cells.
Setting [18] is: measured here: mother cell gate.
[19] abbreviates: measured here: daughter cell gate response.
Setting [20] is: measured here: mother cell gate response.
Setting [21] is: measured here: daughter cell gate.

SMILES strings stand for the structures. The list shows a part of the results. Activity calls are given as the source filed them.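 Rule for the calls, unless noted: active = GFP response above 150% of the DMSO level; inconclusive = fewer than 70 events counted for a yeast strain; inactive = the rest.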

Integrin beta-1 (Homo sapiens) + Integrin alpha-4 (Homo sapiens), sequence (P05556 whole entry, looked up): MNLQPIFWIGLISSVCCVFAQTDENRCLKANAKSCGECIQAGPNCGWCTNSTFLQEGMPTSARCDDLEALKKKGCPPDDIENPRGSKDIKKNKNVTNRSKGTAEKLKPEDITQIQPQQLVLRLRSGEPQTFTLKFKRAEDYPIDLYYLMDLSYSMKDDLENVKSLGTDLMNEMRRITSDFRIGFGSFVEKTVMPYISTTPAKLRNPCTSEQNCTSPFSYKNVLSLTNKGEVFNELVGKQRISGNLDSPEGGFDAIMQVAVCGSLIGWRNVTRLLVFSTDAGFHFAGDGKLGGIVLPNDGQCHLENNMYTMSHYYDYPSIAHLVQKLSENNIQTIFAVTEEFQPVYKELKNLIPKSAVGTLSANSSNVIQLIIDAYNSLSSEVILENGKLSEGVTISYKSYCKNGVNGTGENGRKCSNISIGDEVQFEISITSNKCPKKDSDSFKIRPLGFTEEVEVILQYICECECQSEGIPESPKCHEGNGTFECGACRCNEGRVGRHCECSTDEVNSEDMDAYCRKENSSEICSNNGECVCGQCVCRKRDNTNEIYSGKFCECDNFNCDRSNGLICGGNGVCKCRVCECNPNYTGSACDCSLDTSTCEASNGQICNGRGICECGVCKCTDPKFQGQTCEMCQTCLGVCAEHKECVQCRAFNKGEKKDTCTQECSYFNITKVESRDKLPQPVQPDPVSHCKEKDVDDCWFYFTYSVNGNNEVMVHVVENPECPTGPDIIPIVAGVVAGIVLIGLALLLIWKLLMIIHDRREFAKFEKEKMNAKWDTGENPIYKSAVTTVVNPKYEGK
Integrin beta-1 (Homo sapiens) + Integrin alpha-4 (Homo sapiens), sequence (P13612 whole entry, looked up): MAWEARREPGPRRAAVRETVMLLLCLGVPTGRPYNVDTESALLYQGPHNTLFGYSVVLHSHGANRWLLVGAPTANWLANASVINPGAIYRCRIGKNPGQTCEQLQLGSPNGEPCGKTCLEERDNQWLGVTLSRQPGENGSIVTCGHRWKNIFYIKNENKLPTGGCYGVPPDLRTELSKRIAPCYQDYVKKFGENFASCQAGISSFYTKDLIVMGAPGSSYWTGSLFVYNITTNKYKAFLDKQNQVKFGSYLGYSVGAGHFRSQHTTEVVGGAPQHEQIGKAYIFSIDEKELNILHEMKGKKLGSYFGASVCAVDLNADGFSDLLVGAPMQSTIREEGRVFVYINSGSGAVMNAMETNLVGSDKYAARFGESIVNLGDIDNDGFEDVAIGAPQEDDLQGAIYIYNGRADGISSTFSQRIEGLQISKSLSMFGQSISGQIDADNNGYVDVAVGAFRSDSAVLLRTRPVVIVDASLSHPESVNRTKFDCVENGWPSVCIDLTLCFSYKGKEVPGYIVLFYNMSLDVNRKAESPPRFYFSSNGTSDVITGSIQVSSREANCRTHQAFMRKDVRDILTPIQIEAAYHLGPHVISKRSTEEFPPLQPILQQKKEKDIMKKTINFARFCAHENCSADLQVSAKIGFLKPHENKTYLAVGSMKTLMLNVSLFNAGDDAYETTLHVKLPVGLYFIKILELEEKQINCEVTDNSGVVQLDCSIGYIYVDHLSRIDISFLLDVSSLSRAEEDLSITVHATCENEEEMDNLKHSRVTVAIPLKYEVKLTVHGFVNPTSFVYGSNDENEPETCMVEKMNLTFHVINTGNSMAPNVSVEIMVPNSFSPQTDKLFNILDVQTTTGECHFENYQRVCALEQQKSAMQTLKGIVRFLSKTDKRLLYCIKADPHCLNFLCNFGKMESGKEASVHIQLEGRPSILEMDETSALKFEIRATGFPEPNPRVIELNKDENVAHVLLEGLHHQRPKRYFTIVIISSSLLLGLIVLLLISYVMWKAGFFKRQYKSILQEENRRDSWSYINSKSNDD

As for `CCOC(=O)c1cc(-c2ccc(/C=C3/C(=O)NC(=O)C(C#N)=C3C)o2)ccc1Cl`, the GFP response vs DMSO in assay [1] was 67.6% (inactive); in [1] (setting [18]) it was 55.4%; in assay [3], 160% (inactive). In addition, the values for the GFP response relative to DMSO in [2], in assay [2] (setting [19]) and in assay [2] (setting [20]) were 240% (active), 141% and 231%, respectively. Further, the GFP response, % of DMSO in [4] was 104% (inactive); in assay [5] it was 118% (inactive); in assay [5] (setting [21]), 103%; in assay [5] (setting [18]), 101%.

On to `CCC1CCCCN1S(=O)(=O)c1ccc(C(=O)Nc2nnc(-c3ccccc3Cl)o2)cc1` (stereo not drawn), for which the GFP response vs DMSO is 97.6% (inactive) in assay [1] and 102% (inactive) in [3]. Besides, the GFP response relative to DMSO in assay [2] was 95.4% (inactive); in assay [2] (setting [19]) it was 89.6%. Moreover, the GFP response, % of DMSO was 101% (inactive) in [4] and 98.3% (inactive) in assay [5].

Take `O=C(Nc1nc(-c2ccccc2)cs1)c1cccnc1`: the GFP response vs DMSO in assay [1] was 101% (inactive); in [1] (setting [21]), 102%; in assay [1] (setting [18]), 101%; in [3] it was 98.3% (inactive). Besides, the GFP response relative to DMSO in assay [2] is 103% (inactive). Further, the GFP response, % of DMSO in assay [4] was 91% (inactive); in [5], 98.3% (inactive).

In the case of `Oc1ccc(COCc2ccccc2)c2cccnc12`, the GFP response vs DMSO is 98% (inactive) in assay [1], 93.8% in assay [1] (setting [18]) and 114% (inactive) in assay [3]. For the same molecule, the GFP response relative to DMSO in [2] is 149% (inactive); in [2] (setting [19]), 138%; in [2] (setting [20]), 152%. The GFP response, % of DMSO in [4] is 98.6% (inactive); in assay [5], 95.8% (inactive); in [5] (setting [21]), 101%; in assay [5] (setting [18]), 91.5%. Further, in assay [6], the double positive events came out at 65.9%. Moreover, the vesicle binding response in assay [6] was 129% (inactive). The inhibition in assay [7] is -0.43% (inactive); in assay [11], -1% (inactive); in [15], 1% (inactive). The superoxide response (% of plate) in assay [8] is 75.4% (inactive). Moreover, the aptamer binding inhibition in [9] is 0% (inactive). For the same molecule, the results for the response in assay [10] and in assay [12] were -7.8% (inactive) and 2.93% (inactive), respectively. Also, the binding (% of control) in assay [13] was 101% (inactive). Further, in [14], the efflux inhibition (fraction of control) is 0.12 (inactive). Besides, the differentiation response in [16] is 40.8% (inactive).

For `CCCc1nn(C)c2c1C(c1cccnc1)C(C#N)=C(N)O2` (stereo not drawn), the GFP response vs DMSO in [1] is 101% (inactive); in [1] (setting [21]), 106%; in [3], 97.8% (inactive). Further, the GFP response relative to DMSO in assay [2] is 97.4% (inactive). Moreover, the GFP response, % of DMSO in [4] was 98.3% (inactive); in assay [5] it was 111% (inactive).

For the molecule `CCCc1ccc(OCC(=O)NNC(=S)NC(=O)c2ccco2)cc1`, the GFP response vs DMSO in assay [1] is 111% (inactive); in [1] (setting [18]), 97.1%; in assay [3], 139% (inactive). Further, the GFP response relative to DMSO in assay [2] was 259% (active); in assay [2] (setting [20]), 226%. In addition, the GFP response, % of DMSO in assay [4] was 123% (inactive); in [5], 112% (inactive); in assay [5] (setting [21]) it was 85.2%; in assay [5] (setting [18]) it was 99.3%. In addition, the fluorescence change (kMESF span) in assay [17] was 9.67 (inactive).

With `COc1cccc(/C(C)=N/NC(=O)c2ccc(N(C)C)cc2)c1`, the GFP response vs DMSO in [1] is 99.7% (inactive); in [1] (setting [21]) it was 96.5%; in [1] (setting [18]) it was 99.7%; in [3], 99.5% (inactive). The GFP response relative to DMSO in [2] was 93% (inactive). In addition, the GFP response, % of DMSO was 98.9% (inactive) in [4], 102% (inactive) in [5], 102% in assay [5] (setting [21]) and 89.8% in assay [5] (setting [18]).

As to `O=C(Nc1cc(F)c(Br)cc1F)c1ccc(Cl)cc1`, the GFP response vs DMSO is 99.3% (inactive) in assay [1], 93.3% in assay [1] (setting [21]), 87.2% in [1] (setting [18]) and 106% (inactive) in assay [3]. Also, in assay [2], the GFP response relative to DMSO is 97.7% (inactive). Also, the GFP response, % of DMSO in assay [4] was 98.8% (inactive); in assay [5], 103% (inactive); in assay [5] (setting [21]), 94%; in [5] (setting [18]) it was 94.9%.

`Cc1ccc(N2C(=O)C3C4C=CC(CNC(=S)Nc5cccc(Cl)c5)(O4)C3C2=O)cc1` (stereo not drawn): the GFP response vs DMSO in assay [1] and in assay [3] was 101% (inactive) in each case. Also, the GFP response relative to DMSO is 97% (inactive) in assay [2], 99.1% in assay [2] (setting [19]) and 97.3% in [2] (setting [20]). Besides, the GFP response, % of DMSO was 98.4% (inactive) in assay [4], 97.3% (inactive) in assay [5], 99.2% in assay [5] (setting [21]) and 89.5% in assay [5] (setting [18]).
